A short description of assay [1]: qHTS Assay for Lipid Storage Modulators (AID 1519; calls by dose curve; on activity change, negative = inhibition: on the % scale 0 is the no-effect control and ±100 the full control effect). The note with it: Drosophila S3 cells, BODIPY lipid droplet/cell ratio, laser cytometry, cells loaded with oleic acid; for activity change, negative = inhibition: at 57.5 µM (top of the series). Summed up: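 Cells seeded at 5,000 per well were treated with compounds over a concentration series and loaded with oleic acid (400 uM, as added). Lipid droplet fluorescence (488 nm excitation, 500-530 nm channel) was read by laser-scanning cytometry and normalized to 20 uM Triacsin C.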
For orientation: In qHTS, concentration-response curves come from the screen itself.

In assay [2] the target is DNA repair nuclease/redox regulator APEX1 (Homo sapiens) (UniProt P27695). Description: qHTS Validation Assay for Inhibitors of the Human Apurinic/apyrimidinic Endonuclease 1 (APE1) (AID 1705; further: potency means the concentration at half of the fitted maximal effect;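 on activity change, negative = inhibition: TAMRA fluorescence gain over two minutes as APE1 cuts a quenched THF abasic duplex; on the % scale 0 is the no-effect control and ±100 the full control effect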). The following applies: purified APE1 endonuclease activity, fluorescence, titration; series mostly up to 57.1 µM. Summed up:
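Endonuclease activity of human APE1 is followed as dequenching when the enzyme incises a tetrahydrofuran abasic site in a short duplex labelled 5'-TAMRA/3'-BHQ-2 (50 nM final), after 15 min enzyme–compound preincubation at room temperature.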

A short description of assay [3]: Counterscreen for APE1 Inhibitors: Fluorescent Dye Displacement Validation Assay (AID 1707).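 Further: plate controls were ThO with dsDNA and no compound for no effect and ThO without dsDNA for full effect.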 The note with it: fluorescent dye displacement from DNA; series mostly up to 57.1 µM. In short, it runs like this: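 Thiazole Orange (250 nM) bound to 50 nM TAMRA-labelled dsDNA with tetrahydrofuran abasic site; displacement by DNA-binding compounds lowers fluorescence. Buffer 50 mM Tris-HCl pH 7.5, 50 mM NaCl, 2 mM MgCl2, 0.01% Tween-20; endpoint read at 480/540 nm.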

Assay [4] has as its target Endonuclease 4 (Escherichia coli (strain K12)) (UniProt P0A6C1). Description: Counterscreen for APE1 Inhibitors: qHTS Validation Assay for Inhibitors of Endonuclease IV (AID 1708). Further: on the % scale 0 is the no-effect control and ±100 the full control effect. The following applies: E. coli endonuclease IV, DNA cleavage fluorescence; series mostly up to 57.1 µM. In short, it runs like this:
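E. coli EndoIV at 2 nM final, preincubated 15 min at room temperature with compound, then 50 nM TAMRA/BHQ-2 THF abasic-site duplex added. Buffer: 50 mM Tris-HCl pH 7.5, 50 mM NaCl, 2 mM MgCl2, 1 mM DTT, 0.01% Tween-20. Kinetic fluorescence increase, third minus first read.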
In general terms: A counterscreen serves to expose hits that act by an unwanted route or on another target.

A short description of assay [5]: qHTS for differential inhibitors of proliferation of Plasmodium falciparum line Dd2 (AID 1882). Further: nearly all actives have a fitted effect of over 65% in size. Further: potency means the concentration at half of the fitted maximal effect.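 On activity change, negative = inhibition: plate controls were DMSO vehicle for no effect and 0.29 µM artemisinin for full effect.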 The note with it: Potency: Plasmodium falciparum Dd2 proliferation inhibition; series mostly up to 28.7 µM. Summed up: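 Dd2-infected erythrocytes (0.3% parasitemia, 2.5% hematocrit final) incubated with compound 72 h at 37 C, 5% CO2; lysed with saponin/Triton buffer containing SYBR Green I, incubated overnight in the dark, then read by fluorescence (485/535 nm). Normalized to 0.29 uM artemisinin and DMSO.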

Assay [6] in a line: qHTS for differential inhibitors of proliferation of Plasmodium falciparum line W2 (AID 1883).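 Further: potency means the concentration at half of the fitted maximal effect; parasites grown with compound for 72 h before lysis and staining.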 The following applies: Potency: Plasmodium falciparum W2 proliferation inhibition; series mostly up to 28.7 µM.
A short description of assay [7]: qHTS Assay for Modulators of Human Peripheral Myelin Protein 22 (PMP22) Expression/Activity (AID 1967; active means well fitted curve in the direction sought with a large enough effect in the signal ratio; the % refers to the signal ratio;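 further: 0% = untreated cells and 100% end not stated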). The note with it: Cell-based PMP22 reporter, dual-color luciferase ratio, mouse Pmp22 promoter in mouse Schwann cells; series mostly up to 115 µM. In short, it runs like this:
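Quantitative HTS in a mouse Schwann cell line expressing dual click beetle luciferases: Pmp22 promoter (green) and control EF-alpha promoter (red). After 24h treatment, corrected green/red signal ratio gave %Activity relative to untreated cells.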

Assay [8] deals with Ferritin light chain (Equus caballus) (UniProt P02791). Description: qHTS Validation Assay for Identification of Novel General Anesthetics (AID 2323). Further: on the % scale 0 is the no-effect control and ±100 the full control effect. The following applies: horse apoferritin, anesthetic-site fluorescent probe displacement; series mostly up to 76.9 µM. In short, it runs like this:
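Apoferritin from horse spleen (10 uM) was mixed with 1-aminoanthracene at 50% saturation in PBS, then compounds were added. After 10 min at room temperature, fluorescence was read (ex 380 nm, em 535 nm) and normalized to free-probe and complex controls.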

The target of assay [9] is ATP-dependent DNA helicase Q1 (Homo sapiens) (UniProt P46063). Description: qHTS Validation Assay for Inhibitors of RecQ-Like Dna Helicase 1 (RECQ1) (AID 2353).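 Further: plate controls were DMSO vehicle for no effect and enzyme-free control for full effect.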 The note with it: recombinant RECQ1 helicase DNA unwinding assay; series mostly up to 25.6 µM. Summed up:
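50 nM RECQ1T1 preincubated 15 min with compound in Tris pH 8.0 buffer with MgCl2, DTT, Tween-20 and 2.5 ug/ml poly(dI-dC); started with 200 nM TAMRA/BHQ-2 forked duplex and 2 mM ATP. Unwinding read as fluorescence (525/598 nm), two reads 2 h apart.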

The target in assay [10] is RecQ-like DNA helicase BLM (Homo sapiens) (UniProt P54132). Description: qHTS Validation Assay for Inhibitors of Bloom's syndrome helicase (BLM) (AID 2364).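 Further: plate controls were DMSO vehicle for no effect and enzyme-free control for full effect.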 The following applies: BLM helicase DNA unwinding, fluorescence, in vitro; series mostly up to 57.1 µM. In short, it runs like this:
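50 nM BLM preincubated 15 min at room temperature with compound in pH 8.0 Tris buffer containing 2.5 ug/ml poly(dI-dC); started with 200 nM TAMRA/BHQ-2 forked duplex and 2 mM ATP (final). Unwinding read as TAMRA fluorescence increase, two reads 2 h apart.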

Assay [11] in a line: Cytometric Cell-Based qHTS for Inhibitors of the mTORC1 Signaling Pathway in MEF (Tsc2-/-, p53-/-) Cells (AID 2660).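 Further: percent of cells above a phospho-rpS6 to PI ratio cutoff in each well; plate controls were DMSO for no effect and rapamycin for full effect.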 The note with it: mTORC1 pathway cytometry; series mostly up to 38.3 µM. Summed up:
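Tsc2-/-, p53-/- MEFs (empty vector) exposed to compound 24 h at 37 C, fixed, stained with Alexa-488 anti-phospho-rpS6 Ser235/236 and propidium iodide. Acumen laser scanning; phospho-S6/PI ratio thresholded against 7.5 nM rapamycin, reported as % positive cells.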

Assay [12] is described as follows: High Content Imaging Cell-Based qHTS for Inhibitors of the mTORC1 Signaling Pathway in MEF (Tsc2-/-, p53-/-) Cells (AID 2666).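 Further: percent of cells scored positive for phospho-rpS6 Ser235/236 immunostaining by imaging.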 The note with it: series mostly up to 38.3 µM. In short, it runs like this:
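Phospho-rpS6 (Ser235/236) immunofluorescence, normalized and scored as % positive cells using rapamycin and DMSO controls, was read in empty-vector Tsc2-/-, p53-/- MEFs after 24 h compound exposure at 37 C; propidium iodide counted cells.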

Assay [13] is described as follows: qHTS for differential inhibitors of proliferation of Plasmodium falciparum line GB4 (AID 1816).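 Further: parasite growth measured after 72 h incubation.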 Further: potency means the concentration at half of the fitted maximal effect.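 On activity change, negative = inhibition: 0% = vehicle DMSO and -100% = reference inhibitor.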 The following applies: Potency: Plasmodium falciparum GB4 proliferation inhibition; series mostly up to 28.7 µM.
A short description of assay [14]: qHTS for differential inhibitors of proliferation of Plasmodium falciparum line 3D7 (AID 1876). Further: potency means the concentration at half of the fitted maximal effect. The note with it: P. falciparum 3D7 proliferation inhibition; series mostly up to 28.7 µM.
Assay [15] can be described thus: qHTS for differential inhibitors of proliferation of Plasmodium falciparum line D10 (AID 1877).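 Further: parasites grown with compound for 72 h before DNA staining.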 Further: potency means the concentration at half of the fitted maximal effect.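 On activity change, negative = inhibition: plate controls were vehicle wells for no effect and reference inhibitor wells for full effect.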 The note with it: series mostly up to 28.7 µM.
Assay [16] is described as follows: qHTS for differential inhibitors of proliferation of Plasmodium falciparum line HB3 (AID 1886).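 Further: parasites grown with compound for 72 h before SYBR Green readout.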 Further: potency means the concentration at half of the fitted maximal effect.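 On activity change, negative = inhibition: plate controls were vehicle for no effect and reference inhibitor for full effect.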 The note with it: Potency: Plasmodium falciparum HB3 proliferation inhibition; series mostly up to 28.7 µM.
Assay [17] in a line: qHTS for differential inhibitors of proliferation of Plasmodium falciparum line 7G8 (AID 1815).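 Further: parasite growth measured after three days of incubation.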 Further: potency means the concentration at half of the fitted maximal effect.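 On activity change, negative = inhibition: plate controls were vehicle wells for no effect and reference inhibitor wells for full effect.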 The following applies: Plasmodium falciparum 7G8 proliferation inhibition; series mostly up to 28.7 µM.
The mark [18] stands for this setting: measured here: cell count channel max response.
[19] abbreviates: measured here: lipid channel max response.

The structures appear in SMILES notation. Inconclusive results are not listed. Activity calls are given as the source filed them. Unless noted, the call rests on the fitted dose curve; in most records, active means well fitted curve in the direction sought with a large enough effect; inconclusive means small, poorly fitted or top-dose-only effect, or another doubt; inactive means no such curve, though single readings can be large; an effect the other way counts as inactive or inconclusive.

Chain of DNA repair nuclease/redox regulator APEX1 (Homo sapiens) (P27695 whole entry, looked up): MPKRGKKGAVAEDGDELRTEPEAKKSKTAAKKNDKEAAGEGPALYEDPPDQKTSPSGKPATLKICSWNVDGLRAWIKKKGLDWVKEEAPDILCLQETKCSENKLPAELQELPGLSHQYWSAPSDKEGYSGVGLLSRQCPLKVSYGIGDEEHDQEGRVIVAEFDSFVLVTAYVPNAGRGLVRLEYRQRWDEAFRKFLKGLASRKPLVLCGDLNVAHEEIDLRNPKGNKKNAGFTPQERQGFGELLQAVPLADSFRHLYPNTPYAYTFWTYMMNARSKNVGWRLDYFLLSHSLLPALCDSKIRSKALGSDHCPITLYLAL
Chain of RecQ-like DNA helicase BLM (Homo sapiens) (P54132 whole entry, looked up): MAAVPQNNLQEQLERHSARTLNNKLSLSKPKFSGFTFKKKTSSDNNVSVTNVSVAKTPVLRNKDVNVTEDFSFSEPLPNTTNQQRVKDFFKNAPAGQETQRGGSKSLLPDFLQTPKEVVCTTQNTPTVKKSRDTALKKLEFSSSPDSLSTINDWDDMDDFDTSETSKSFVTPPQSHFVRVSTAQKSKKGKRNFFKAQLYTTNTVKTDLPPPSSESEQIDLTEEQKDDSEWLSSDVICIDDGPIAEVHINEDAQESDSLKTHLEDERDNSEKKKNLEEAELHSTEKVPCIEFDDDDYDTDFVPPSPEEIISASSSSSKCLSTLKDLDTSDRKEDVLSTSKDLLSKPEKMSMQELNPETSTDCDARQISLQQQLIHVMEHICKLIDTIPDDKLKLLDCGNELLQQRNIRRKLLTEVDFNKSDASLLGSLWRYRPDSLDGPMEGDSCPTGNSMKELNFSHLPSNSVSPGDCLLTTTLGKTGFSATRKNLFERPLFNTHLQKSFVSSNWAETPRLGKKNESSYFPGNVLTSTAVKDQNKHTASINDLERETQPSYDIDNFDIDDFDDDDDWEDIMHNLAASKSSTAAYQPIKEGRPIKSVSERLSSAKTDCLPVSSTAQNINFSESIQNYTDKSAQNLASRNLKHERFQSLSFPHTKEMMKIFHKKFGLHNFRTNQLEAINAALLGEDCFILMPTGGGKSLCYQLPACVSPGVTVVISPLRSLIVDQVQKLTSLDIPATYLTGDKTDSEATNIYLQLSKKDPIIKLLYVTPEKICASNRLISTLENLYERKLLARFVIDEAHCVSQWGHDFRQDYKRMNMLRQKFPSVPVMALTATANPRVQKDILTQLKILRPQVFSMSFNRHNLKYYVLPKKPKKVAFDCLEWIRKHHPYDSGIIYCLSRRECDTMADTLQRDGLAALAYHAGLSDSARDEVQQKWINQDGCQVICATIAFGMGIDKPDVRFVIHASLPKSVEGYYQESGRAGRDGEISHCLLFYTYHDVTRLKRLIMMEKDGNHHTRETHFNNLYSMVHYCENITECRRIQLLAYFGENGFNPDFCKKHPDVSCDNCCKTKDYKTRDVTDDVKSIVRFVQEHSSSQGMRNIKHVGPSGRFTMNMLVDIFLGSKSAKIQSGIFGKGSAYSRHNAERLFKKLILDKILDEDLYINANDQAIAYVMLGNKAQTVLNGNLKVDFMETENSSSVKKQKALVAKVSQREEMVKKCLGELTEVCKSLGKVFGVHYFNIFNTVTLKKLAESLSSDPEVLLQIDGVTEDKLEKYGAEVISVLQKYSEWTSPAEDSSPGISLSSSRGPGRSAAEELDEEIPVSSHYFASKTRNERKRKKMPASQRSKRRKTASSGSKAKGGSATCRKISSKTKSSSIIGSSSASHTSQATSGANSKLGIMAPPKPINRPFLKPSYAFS
Chain of ATP-dependent DNA helicase Q1 (Homo sapiens) (P46063 whole entry, looked up): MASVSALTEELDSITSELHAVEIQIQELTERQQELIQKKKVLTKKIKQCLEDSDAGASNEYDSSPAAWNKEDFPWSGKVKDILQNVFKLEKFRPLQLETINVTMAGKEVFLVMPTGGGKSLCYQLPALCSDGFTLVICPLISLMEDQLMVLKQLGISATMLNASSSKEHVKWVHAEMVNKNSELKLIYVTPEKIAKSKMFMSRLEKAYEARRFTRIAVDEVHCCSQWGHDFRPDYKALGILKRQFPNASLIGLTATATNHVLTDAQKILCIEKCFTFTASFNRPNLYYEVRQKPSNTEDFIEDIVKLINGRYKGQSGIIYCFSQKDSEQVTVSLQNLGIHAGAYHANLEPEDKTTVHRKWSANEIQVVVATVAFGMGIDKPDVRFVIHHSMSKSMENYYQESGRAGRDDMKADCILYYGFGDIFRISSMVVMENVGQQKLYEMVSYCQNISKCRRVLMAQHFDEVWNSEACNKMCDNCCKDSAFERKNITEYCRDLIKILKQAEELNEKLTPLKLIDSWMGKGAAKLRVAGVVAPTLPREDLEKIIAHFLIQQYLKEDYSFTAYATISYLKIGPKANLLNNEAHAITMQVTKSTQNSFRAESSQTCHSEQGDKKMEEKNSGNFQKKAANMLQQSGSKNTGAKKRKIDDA
Chain of Ferritin light chain (Equus caballus) (P02791 2-175 limits assumed): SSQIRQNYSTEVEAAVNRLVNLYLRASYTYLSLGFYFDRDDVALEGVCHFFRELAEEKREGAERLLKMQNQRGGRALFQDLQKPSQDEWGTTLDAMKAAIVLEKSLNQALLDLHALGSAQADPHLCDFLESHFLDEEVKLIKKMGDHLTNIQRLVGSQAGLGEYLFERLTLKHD

As for `CC(C)NP(=O)(NC(C)C)OP(=O)(NC(C)C)NC(C)C`, the activity change, negative = inhibition in [1] is 2% (inactive). Besides, the values for the max response in assay [1] (setting [18]) and in assay [1] (setting [19]) were -5.61% and -4.03%, respectively. Also, the Potency result in [2], in assay [3], in assay [4], in assay [5], in [9] and in assay [10] was “inactive” each time. Also, the Potency entry in assay [11] and in [12] was “inactive” each time. Further, the Potency in assay [6] is 11.2 µM (active). For the same compound, the outcome in assay [7] and in [8] was inactive.

Consider `NCC(O)c1cc(O)c(O)cc1F` (stereo not drawn), for which, in assay [1], the activity change, negative = inhibition was -0.0544% (inactive). The max response in [1] (setting [18]) is -35.5%; in [1] (setting [19]) it was -39.7%. In addition, the Potency in [2] was 35.5 µM (active). Further, the Potency entry in [3], in [4], in assay [13], in [14], in assay [15] and in assay [5] was “inactive” in each case. Moreover, the Potency entry in assay [16], in assay [9], in assay [11] and in assay [12] was “inactive” in each case. Besides, the compound was called inactive in [8].

Regarding `CC12NC(Cc3ccccc31)c1ccccc12` (stereo not drawn), the activity change, negative = inhibition in [1] is -2.09% (inactive). Moreover, the max response in assay [1] (setting [18]) was 1.93%; in assay [1] (setting [19]), -0.147%. In addition, the Potency result in assay [2], in assay [3], in assay [4], in assay [14], in assay [15] and in assay [16] was “inactive” throughout. The Potency result in assay [9], in assay [11] and in [12] was “inactive” in each case. The results for the Potency in [13], in assay [5] and in assay [6] were 5.01 µM (active), 7.94 µM (active) and 4.47 µM (active), respectively. Further, the result in assay [7] and in assay [8] was inactive.

Take `COc1ccc(CNC(=O)/C=C/c2ccc3[nH]cc(CCN(C)C)c3c2)cc1`: the activity change, negative = inhibition in [1] is -4.95% (inactive). Besides, the max response was -78.1% in assay [1] (setting [18]) and -80.1% in assay [1] (setting [19]). Moreover, the Potency entry in assay [2], in assay [3], in assay [9], in [10], in assay [11] and in [12] was “inactive” each time. The Potency in assay [17] is 11.2 µM (active); in [13] it was 11.2 µM (active); in assay [14], 8.91 µM (active); in assay [15] it was 11.2 µM (active); in assay [6], 8.91 µM (active); in [16] it was 10 µM (active). The result in assay [8] was inactive.

As to `COc1ccc2[nH]c3c(c2c1)CCNC3`, the activity change, negative = inhibition in [1] was -0.655% (inactive). In addition, the max response was -42.9% in assay [1] (setting [18]) and -46.2% in assay [1] (setting [19]). Further, the Potency entry in assay [2], in [3], in assay [4], in assay [17], in assay [14] and in assay [15] was “inactive” in each case. For the same compound, the Potency entry in assay [5], in assay [16], in [10], in assay [11] and in [12] was “inactive” each time. In addition, the result in [8] was inactive.

As to `CC(N)Cc1c[nH]c2ccc(OCc3cccs3)cc12` (stereo not drawn), the activity change, negative = inhibition in [1] is -0.884% (inactive). In addition, the max response is -45.6% in [1] (setting [18]) and -46.5% in assay [1] (setting [19]). The Potency result in [2], in [3], in [9], in [10], in assay [11] and in [12] was “inactive” throughout. The Potency is 7.94 µM (active) in assay [17]; 7.94 µM (active) in assay [13]; 10 µM (active) in assay [14]; 7.94 µM (active) in assay [6]; 11.2 µM (active) in assay [16]. For the same compound, in assay [8], the compound was called inactive.

In the case of `CN1CCc2cccc(Cl)c2CC1`, the activity change, negative = inhibition in [1] is 0.882% (inactive). The max response is -8.27% in assay [1] (setting [18]) and -8.1% in [1] (setting [19]). The Potency entry in assay [2], in assay [3], in assay [4], in [17], in assay [14] and in assay [15] was “inactive” each time. In addition, the Potency entry in assay [5], in [16], in assay [9], in assay [10], in [11] and in assay [12] was “inactive” in each case. Also, the result in assay [7] and in assay [8] was inactive.

With `NC(=O)c1ccc(OCC(O)CN2CC=C(c3ccc(F)cc3)CC2)cc1` (stereo not drawn), the activity change, negative = inhibition in assay [1] is -3.69% (inactive). Besides, the max response in [1] (setting [18]) is -43.3%; in [1] (setting [19]) it was -42.5%. Further, the Potency entry in assay [2], in [3], in assay [4], in assay [9], in [10] and in assay [11] was “inactive” in each case. In assay [12], the Potency result is “inactive”. The Potency in [13] is 10 µM (active); in assay [14], 11.2 µM (active); in [6] it was 7.94 µM (active). Besides, the compound was called inactive in assay [8].

The values are drawn from PubChem BioAssay (NCATS).
